# Assay outcomes: PubChem, National Center for Advancing Translational Sciences (NCATS)
# An excerpt weighted towards active compounds, which were near 17% of everything screened.
# ClpP mod – qHTS Assay for Activators of ClpP; purified B. subtilis ClpP, FRET peptide cleavage, 20 min; Potency, µM (highest dose often 57.5 µM); hit rate 1.9% among 340,000; AID 651965, 2013; active = well fitted falling curve with a large enough effect; inconclusive = small, poorly fitted or top-dose-only effect; inactive = no such curve, though single readings can be large or run the other way; also: the source files actives as falling curves though it sought activators and does not explain the sign; nearly all actives have a fitted effect of over 65% in size
#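 FRET quenching reversal measured ClpP activation: 10 microg/mL B. subtilis ClpP at pH 8 with the FRET-FV decapeptide, read at 430 nm after 320 nm excitation. The 20-min minus 0-min signal was scaled between DMSO/no-enzyme wells and ADEP (5.8 microM final).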
# TDP1 cell noCPT – qHTS for Inhibitors of human tyrosyl-DNA phosphodiesterase 1 (TDP1): qHTS in cells in absence of CPT | DT40 Tdp1-/- hTDP1 cells, no CPT, ATP luminescence, 48 h | Potency, µM (series often up to 46.2 µM), hits mostly inhibitors | hit rate 15% among 420,000 | AID 686978, 2013; also: nearly all actives have a fitted effect of over 55% in size
#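 Seeded 400 DT40-hTDP1 cells/well (vehicle DMSO, no 20 nM CPT); pinned compounds; ≥48 hr at 37 °C; CellTiter-Glo luminescence as viability measure.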
# TDP1 inh – qHTS Assay for Inhibitors of Tyrosyl-DNA Phosphodiesterase (TDP1); Tyrosyl-DNA phosphodiesterase 1 (Homo sapiens), Q9NUW8; recombinant TDP1, AlphaScreen DNA substrate cleavage; Potency, µM (series often up to 130 µM), hits mostly inhibitors; hit rate 0.28% among 350,000; also: nearly all actives have a fitted effect of over 40% in size
# Target sequence (Q9NUW8 whole entry, looked up): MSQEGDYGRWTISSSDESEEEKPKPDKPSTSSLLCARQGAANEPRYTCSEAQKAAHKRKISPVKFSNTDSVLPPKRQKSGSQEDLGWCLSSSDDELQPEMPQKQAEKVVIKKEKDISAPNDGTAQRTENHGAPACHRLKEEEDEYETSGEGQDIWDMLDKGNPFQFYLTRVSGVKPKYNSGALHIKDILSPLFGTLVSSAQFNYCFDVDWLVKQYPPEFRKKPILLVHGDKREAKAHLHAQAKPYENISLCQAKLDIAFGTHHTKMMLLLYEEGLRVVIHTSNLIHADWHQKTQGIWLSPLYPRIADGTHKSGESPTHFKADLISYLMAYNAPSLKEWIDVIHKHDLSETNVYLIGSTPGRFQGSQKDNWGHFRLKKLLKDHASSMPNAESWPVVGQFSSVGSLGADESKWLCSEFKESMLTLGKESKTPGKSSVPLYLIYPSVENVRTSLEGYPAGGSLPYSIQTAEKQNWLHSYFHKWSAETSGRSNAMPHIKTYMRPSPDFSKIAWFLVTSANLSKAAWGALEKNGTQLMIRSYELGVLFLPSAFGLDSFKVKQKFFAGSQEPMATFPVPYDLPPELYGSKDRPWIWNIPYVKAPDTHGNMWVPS
#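 Signal: AlphaScreen proximity between streptavidin donor and anti-FITC acceptor beads on intact substrate. Reaction: Tdp1 1 nM, substrate 15 nM final, 5 min RT after 15 min compound preincubation.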
# TDP1 cell CPT – qHTS for Inhibitors of human tyrosyl-DNA phosphodiesterase 1 (TDP1): qHTS in cells in presence of CPT | hit rate 12% among 420,000 | chicken DT40 Tdp1-/-;hTDP1 cells + 20 nM CPT, ATP luminescence, 48 h | AID 686979, 2013 | Potency, µM (highest dose often 46.2 µM), usual class: inhibitors; also: nearly all actives have a fitted effect of over 55% in size
#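 Cell growth measured by CellTiter-Glo luminescence after a minimum 48 h, 37 C compound exposure with 20 nM CPT in Tdp1-knockout DT40 cells stably expressing hTDP1, seeded 400/well; qHTS titration format.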
# Hits are given with their value; - = inactive; ? = inconclusive; . = no result given; ! = not confirmed by another sample; [ ] = another dose, or the depositor's remark. Unless noted, calls follow the shape of the dose curve; as a rule, active = well fitted curve in the direction sought with a large enough effect; inconclusive = small, poorly fitted or top-dose-only effect, or another doubt; inactive = no such curve, though single readings can be large; an effect the other way counts as inactive or inconclusive.
SMILES,ClpP mod,TDP1 cell noCPT,TDP1 inh,TDP1 cell CPT
O=C(COc1ccccc1Cl)Nc1cc(-c2ccccc2F)nn1-c1ccccc1,-,9.2µM,-,?
O=C(C#Cc1ccccc1)Nc1cccc(F)c1,-,5.8µM,-,4.11µM
Cc1cccn2c(=O)c3cc(C(=O)N(C)C)n(C)c3nc12,15.8µM,?,-,-
CCN1CCN(CCCNC(=O)Cn2c(-c3cccs3)cc3cc(Cl)ccc32)CC1,32µM,?,-,?
O=C1C(Cc2ccc(F)cc2)SC(=Nc2ccccc2)N1c1ccccc1 (stereo unspecified),-,23µM,-,?
CC1CCN(C(=O)CN2c3ccc(C(C)C)cc3-c3ccccc3S2(=O)=O)CC1,-,23µM,-,15µM
CCOC(=O)c1ccccc1NC(=O)Cn1cnc2c(cnn2C(C)(C)C)c1=O,-,25.9µM,-,?
CCCCN1C2=C(C(=O)CC(C)(C)C2)C(c2ccccc2)C2=C1c1ccccc1C2=O (stereo unspecified),-,16µM,-,?
CC1CCN(C(=O)c2ccc3c(c2)C(=O)c2ccccc2-3)CC1,-,?,.,?
COc1ccc(N2CCN(c3nc4ccccn4c(=O)c3/C=C(\C#N)S(=O)(=O)c3ccccc3)CC2)cc1,-,-,-,-
CN(Cc1ccccc1)S(=O)(=O)c1ccc(Cl)c(C(=O)N2CCOCC2)c1,-,20.6µM,.,18.4µM
Cc1oc(-c2ccccc2F)nc1CS(=O)(=O)CC(=O)NC1CCCC(C)C1C (stereo unspecified),-,?,-,-
COc1cccc(C(=O)Nc2cc(C)nn2-c2ccccc2)c1OC,.,23µM,.,?
CCOc1ccccc1C(=O)N1CCOCC1,-,-,-,-
COC(=O)CN1C(=O)CSc2ccc(S(=O)(=O)Nc3cccc(Br)c3)cc21,-,?,.,-
O=C(NCCOc1ccc(Cl)cc1)c1ccc2c(c1)OCCO2,-,-,-,-
Cc1nn(C)c(Oc2cccc(Cl)c2)c1C#N,-,23µM,-,?
COC(=O)[C@]12CCCCC=C1N(CCC1=CCCCC1)C(=O)[C@H](CC(=O)N1CCCCC1)C2,-,23.1µM,.,18.4µM
CC(C)(C)c1ccc(S(=O)(=O)N2CC(C(=O)O)Oc3ccc(Cl)cc32)cc1 (stereo unspecified),.,-,.,-
CC(=O)c1cccc(NC(=O)N2CCC(CN3CCCCC3)CC2)c1,-,-,-,-
NNC(=O)c1sccc1OCc1ccc(F)cc1,.,?,-,-
CCOc1ccc(OCCCC(=O)Nc2cc(Cl)ccc2-n2cncn2)cc1,-,-,-,-
COCCNC(=O)CSc1c2c(nc3ccc(Cl)cc13)CCCC2,-,?,-,16.4µM
Cc1cccc(OCC(=O)Nc2nonc2-c2ccc(Br)cc2)c1C,-,?,-,18.4µM
CSc1nc(=NC(C)=O)ss1,-,35.5µM,-,?
SMILES,ClpP mod,TDP1 cell noCPT,TDP1 inh,TDP1 cell CPT
COc1cc(NC(=O)c2cc3c(s2)-c2ccccc2OC3)cc(OC)c1OC,-,8.2µM,-,16.4µM
COCCNC(=O)c1c(C)oc2nc(C)nc(N3CCOCC3)c12,-,-,-,-
CCOc1cc(CNCCSc2nnnn2C)ccc1OCc1ccc(Cl)cc1Cl,-,26µM,-,26µM
CCOC(=O)C(=CNc1ccc(Cl)cn1)C(=O)OCC,-,?,-,-
Cc1oc(-c2ccc(C(=O)N(C)Cc3ccccc3)cc2)nc1CN1CCc2ccccc21,-,.,-,.
COc1ccc(-n2c(N)c(C(=O)NCc3ccco3)c3nc4ccccc4nc32)cc1OC,.,?,-,?
CCCN(CCC)C(=O)C1CCN(c2cc(C)nc3c(-c4ccc(OC)c(OC)c4)c(C)nn23)CC1,-,16.4µM,-,18.4µM
CC1(C)C(=O)NC2=C1C(=O)C(=O)c1ccccc12,.,0.94µM,-,1.3µM
Cc1ccccc1N/C(=C(/C(Cl)=C(Cl)Cl)[N+](=O)[O-])n1nnc2ccccc21,-,?,-,16µM
CCOC(=O)[C@]12CCCC=C1N(Cc1ccco1)C(=O)[C@H](CC(=O)N1CCCC1)C2,-,-,.,-
c1ccc(-c2nnc(CN3CCN(C(c4ccccc4)c4ccccc4)CC3)o2)cc1,-,?,-,?
COc1cccc(NC(=O)CN(C)C(=O)c2c(C)noc2C)c1,-,-,-,-
O=C(Cn1nnc(-c2ccccc2)n1)Nc1cccc(S(=O)(=O)N2CCCC2)c1,32µM,21µM,-,18µM
COC(=O)c1c(NC(=O)c2nc3nc(C)cc(C(F)F)n3n2)sc2c1CCC2,-,16µM,-,?
COc1cc(=O)n2c(c1C(=O)NCc1ccco1)CCN(Cc1cccc(Cl)c1)CC2,.,-,.,-[9.04 µM]
Cc1cccc(Nc2nc(N3CCCCC3)nc(N3CCCCC3)n2)c1,-,-,-,-
O=c1c2cc3c(=O)n(-c4ccccc4O)c(=O)c3cc2c(=O)n1-c1ccccc1O,-,-,-,-
COCc1cc(=O)[nH]c2cc(NC(=O)C3CC3)c(C)cc12,20µM,-,-,-
Cc1ccc2c(c1)C(=O)OC(C(=O)Nc1ncc(Cc3ccccc3)s1)C2 (stereo unspecified),-,.,-,.
CCOC(=O)c1c(CSc2cccs2)n(C)c2cc(Br)c(O)c(CN(C)C)c12,.,18µM,-,16µM
Cc1c(C(=O)N2CCCC2)oc2c1-c1nn(CC(=O)NCCCN3CCCCC3)cc1CC2,-,-,-,-
CCCC(=O)NC(c1ccccc1)c1c(O)ccc2ccccc12 (stereo unspecified),-,8.2µM,.,?
Cc1cccc2cc(/C=N/Nc3ccc(C(=O)O)cc3)c(Cl)nc12,-,?,-,-
COc1ccccc1C(=O)OCc1c(-c2ccccc2)ncc2ccccc12,-,?,-,16µM
C=C1C(=O)[C@]23C[C@H]1CC[C@H]2[C@]1(C)[C@@H](OC(C)=O)CC[C@@](C)(C(=O)OC)[C@H]1C[C@@H]3OC(C)=O,-,0.92µM,.,0.58µM
NC(=NC1C2CC3CC(C2)CC1C3)Nc1ccc(I)cc1 (stereo unspecified),.,3.66µM,-,4.11µM
COc1ccc(OC)c(S(=O)(=O)NCc2ccc(N3CCN(C)CC3)cc2)c1,-,-,-,-
Clc1ccc2c(c1)C(N1CCNCC1)=Nc1ccccc1O2,-,7.3µM!,?,15µM!
CCOc1ccc(C(=O)c2cn(CC(=O)Nc3ccc(Cl)cc3)c3cc4c(cc3c2=O)OCCO4)cc1,-,6.5µM,-,?
Cc1cc(O)ccc1Nc1cc(-c2cccc(N)c2)ncn1,-,-,.,-
